Measurements as given in PubChem BioAssay (NCATS).
Inconclusive results are not listed. Active and inactive are the calls of the source. Calls follow the shape of the dose curve; as a rule, active = well fitted inhibition curve with a large enough effect; inconclusive = small, poorly fitted or top-dose-only effect; inactive = flat fitted curve, though single readings scatter.

test system: Zika virus NS2B-NS3 protease; test: Primary screen GU AMC qHTS for Zika virus inhibitors (AID 1347154); settings: Zika NS2B-NS3 unlinked protease, AMC fluorogenic substrate; series mostly up to 54.1 µM; activity change, negative = inhibition: at the top concentration; also: nearly all actives have a fitted effect of over 70% in size;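 as to activity change, negative = inhibition: 0% = no-inhibitor control and -100% = no-enzyme control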
In short: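 Unlinked Zika NS2B hydrophilic domain/NS3 protease domain noncovalent complex (25 nM final) in 10 mM Tris-HCl pH 8.0, 0.01% Tween 20, with AMC peptide substrate. Fluorescence (ex 340, em 450 nm) change over 15 min, room temperature; percent inhibition fitted to 4-parameter Hill equation.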
Potency is read from the fitted curve at half-maximal effect.

| Compound | activity change, negative = inhibition | Potency |
| --- | --- | --- |
| Cc1onc(-c2c(Cl)cccc2Cl)c1C(=O)N[C@@H]1C(=O)N2[C@@H]1SC(C)(C)[C@@H]2C(=O)O | -6.66% (inactive) |  |
| CC1(C)OC[C@@H](COC(=O)CCc2ccc(OC[C@@H](O)CNCCNC(=O)N3CCOCC3)cc2)O1 | 2.41% (inactive) |  |
| O=C1c2ccccc2C(=O)C1c1ccccc1 | -5.4% (inactive) |  |
| CNC(=O)CN(CCN(CCN(CC(=O)[O-])CC(=O)NC)CC(=O)[O-])CC(=O)[O-].O.[Gd+3] | -1.54% (inactive) |  |
| C=CCc1ccc(O)c(OC)c1 | -3.71% (inactive) |  |
| C[C@]12CC[C@@H]3c4ccc(O)cc4CC[C@H]3[C@@H]1C[C@@H](O)[C@@H]2O | -5.08% (inactive) |  |
| CCCCOc1cc(C(=O)NCCN(CC)CC)c2ccccc2n1 | -20.2% (inactive) |  |
| CCN1CCN(c2cc3c(cc2F)c(=O)c(C(=O)O)cn3C2CC2)CC1 | -17.2% (inactive) |  |
| O=C1[C@H]2CCCC[C@H]2C(=O)N1CCCCN1CCN(c2nsc3ccccc23)CC1 | -3.29% (inactive) |  |
| COc1cc2c(cc1OC)C(=O)C(CC1CCN(Cc3ccccc3)CC1)C2 (configuration not stated) | -14% (inactive) |  |
| CCN(CC)CCOC(=O)C(c1ccccc1)C1CCCCC1 (configuration not stated) | -13% (inactive) |  |
| Cc1c(F)c(N2CCNC(C)C2)cc2c1c(=O)c(C(=O)O)cn2C1CC1 (configuration not stated) | -10.1% (inactive) |  |
| Cc1cc(N)c2cc(NC(=O)Nc3ccc4nc(C)cc(N)c4c3)ccc2n1 |  | 14.1 µM (active) |
| CN(C(=O)CN(CCO)CC(=O)N(C)C(C)(C)Cc1ccccc1)C(C)(C)Cc1ccccc1 | -6.61% (inactive) |  |
| C/C=C/c1ccc(OC)cc1 | -6.87% (inactive) |  |
| CC1(C)O[C@@H]2[C@@H](CO[C@@]3(COS(N)(=O)=O)OC(C)(C)O[C@@H]23)O1 | -3.95% (inactive) |  |
| CCOc1ccc(Cc2nccc3cc(OCC)c(OCC)cc23)cc1OCC | -4.09% (inactive) |  |
